Compounds with a hit are over-represented: about 3.1% of the library has one in this group of screens.
dFosB act-1 = activators of delta FosB homodimer, primary screen, biochemical, fluorescence polarization, TAMRA-CDK5 oligo, single point. Protein FosB (Mus musculus), P13346. activation, % at 25 µM. 340,000 tested, 0.99% active. purified delta FosB; percent of positive-control signal above neutral wells;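 active = mean activation above about 17%, with every replicate also reaching it, limit read from the data, passing the limit was not always enough; inconclusive = only one of the two conditions met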
RAD54 branch = inhibitors of human RAD54 branch migration, primary screen, biochemical, fluorescence, single point; DNA repair and recombination protein RAD54-like (Homo sapiens), Q92698; RAD54 Holliday junction branch migration, FAM/BHQ fluorescence; inhibition, % at 10.4 µM; 360,000 tested, 0.14% active;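 active = mean normalized replicate activity at least 40 and at least half of replicates scoring 40 or more; inconclusive = only one of the two criteria met; inactive = mean below 40 and under half of replicates reaching 40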;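 note: 0% = median of neutral control wells and 100% = median of positive control wells; inhibitors cause a drop in the FAM fluorescence signal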
Target sequence (Q92698 whole entry, looked up): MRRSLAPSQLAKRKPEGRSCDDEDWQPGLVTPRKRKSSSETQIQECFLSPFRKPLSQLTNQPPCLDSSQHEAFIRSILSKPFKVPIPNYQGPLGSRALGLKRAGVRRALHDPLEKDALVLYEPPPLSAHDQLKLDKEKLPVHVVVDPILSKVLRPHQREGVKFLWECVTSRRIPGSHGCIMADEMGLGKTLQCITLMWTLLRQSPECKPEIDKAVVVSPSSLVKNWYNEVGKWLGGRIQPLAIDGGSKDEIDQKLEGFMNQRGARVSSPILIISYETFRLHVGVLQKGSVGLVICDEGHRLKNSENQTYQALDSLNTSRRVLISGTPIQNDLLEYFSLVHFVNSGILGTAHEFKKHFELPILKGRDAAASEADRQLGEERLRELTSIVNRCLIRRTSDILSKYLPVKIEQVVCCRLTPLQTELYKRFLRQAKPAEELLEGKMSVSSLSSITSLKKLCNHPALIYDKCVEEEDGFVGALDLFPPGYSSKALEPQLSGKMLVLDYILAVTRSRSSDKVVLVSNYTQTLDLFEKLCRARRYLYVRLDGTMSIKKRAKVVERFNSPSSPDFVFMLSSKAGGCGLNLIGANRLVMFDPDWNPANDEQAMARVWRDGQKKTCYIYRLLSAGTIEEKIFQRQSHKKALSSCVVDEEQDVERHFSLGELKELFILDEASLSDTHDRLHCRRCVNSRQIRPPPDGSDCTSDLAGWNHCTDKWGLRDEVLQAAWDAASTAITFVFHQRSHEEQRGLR
DENV2 CPE rescue = inhibitors of DENV2 cytopathic effect, primary screen, cell-based, plate reader, single concentration; DENV2-infected cells, cytopathic effect rescue; CPE inhibition, % at 9.99 µM; 350,000 tested, 1.7% active; in the data active = CPE inhibition above about 20%, passing the limit was not always enough; inconclusive = no clear call, values can overlap the other calls; tested in BHK-21 cells;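 note: 0% = median of neutral control wells and 100% = median of positive control wells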
GSIS activator = GLuc luminescence reporter in INS-1E cells, primary screen for activators of glucose-dependent secretion of insulin | INS-1E GLuc reporter insulin secretion, 2-3 h | activation, % at 16.6 µM | 370,000 tested, 0.61% active | AID 743287, 2014;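 active = lowest replicate activation of at least 40%, so every replicate reaches that level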;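 note: 0% = median of neutral control wells and 100% = median of IBMX positive control wells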
MLL AF4-AF9 inh = inhibitors of AF4 peptide binding to AF9, primary screen, biochemical, AlphaScreen, biotin-AF4 peptide, FLAG-AF9, single point; Protein AF-9 (Homo sapiens), P42568; inhibition, % at 10 µM; 350,000 tested, 0.47% active; AID 651704, 2012;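 active = every replicate reaching a set inhibition limit, whatever the replicate mean, cut at about 25% in these data; inconclusive = mean inhibition reaches that limit but some replicates miss it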;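 note: 0% = plate neutral control median and 100% = total signal loss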
RAD52 inh = RAD52 DNA annealing inhibitors, primary screen, biochemical, FRET, single point, set 2; recombinant RAD52 DNA annealing, FRET fluorescence; 360,000 tested, 0.46% active; DNA repair protein RAD52 homolog (Homo sapiens), P43351; inhibition, % at 18.7 µM;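 active = every replicate showing at least 50% inhibition; inconclusive = mean inhibition at least 50% but not in every replicate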
dFosB act-2 = activators of mouse delta FosB DNA binding, confirmation, biochemical, fluorescence polarization, TAMRA-CDK5 oligo, cherry-picked samples | 2,400 tested, under 10 active | activation, % at 24.9 µM | purified delta FosB; normalised: neutral wells 0, positive control 100 | AID 588690, 2011 | shares compounds with dFosB act-1;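 active = highest replicate activation at or above 34% and every replicate reaching that threshold; inconclusive = meets only one of the two criteria; inactive = meets neither criterion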;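 note: higher polarization means more probe DNA bound by delta FosB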
Active calls of the source: *.

How did CCOC(=O)c1sc(NC(=O)CSc2nc3c(cc2C#N)CCCCCC3)c(C#N)c1C do in these assays?
dFosB act-1: 18.6*; RAD54 branch: -7.5; GSIS activator: -15.7; dFosB act-2: 4.1

Results for Cc1ccc(COc2cccc(/C=N/NC(=O)c3nnn(-c4nonc4N)c3C)c2)cc1 ?
dFosB act-1: 52.6*; RAD54 branch: -2.2; DENV2 CPE rescue: 5.3; GSIS activator: 6.1; MLL AF4-AF9 inh: 0.9; RAD52 inh: -3.1; dFosB act-2: -0.3

What do the screens show for `CC(C)c1onc(C(=O)N2CCOCC2)c1[N+](=O)[O-]`?
dFosB act-1: 4.5; DENV2 CPE rescue: -8.7; GSIS activator: 4.7; MLL AF4-AF9 inh: -4.3; RAD52 inh: 2.4

What do the screens show for `COc1ccc(NC(=O)NNC(=O)COc2ccc(Cl)cc2C)cc1OC`?
dFosB act-1: 45.2*; RAD54 branch: -11.7; DENV2 CPE rescue: 4.1; GSIS activator: -18.4; MLL AF4-AF9 inh: 0.5; RAD52 inh: -9.6; dFosB act-2: 4.3

What do the screens show for `Cc1cccc(C)c1NC(=O)COC(=O)c1ccc(N2CCCC2)c([N+](=O)[O-])c1`?
dFosB act-1: 51.1*; GSIS activator: 2.9; dFosB act-2: 6.2

How did COc1ccccc1S(=O)(=O)N[C@@H]1CC[C@H](CCNC(=O)C2CCC2)O[C@@H]1CO do in these assays?
RAD54 branch: -4.3; DENV2 CPE rescue: -4.1; GSIS activator: 12.4; MLL AF4-AF9 inh: -15.3; RAD52 inh: 8.4

What do the screens show for `CCOC(=O)Nc1cccc(OCC(=O)Nc2ccc3c(c2)CCC3)c1`?
dFosB act-1: 23.0*; RAD54 branch: 0.9; DENV2 CPE rescue: -8.2; GSIS activator: 44.9*; MLL AF4-AF9 inh: -4.0; RAD52 inh: -2.8; dFosB act-2: -1.1

What do the screens show for `CCN1[C@@H]2c3ccc(-c4ccccc4F)c(=O)n3C[C@H]1[C@H](CO)[C@H]2C(=O)N1CCCCC1`?
RAD54 branch: -12.2; DENV2 CPE rescue: 7.5; GSIS activator: -1.8; MLL AF4-AF9 inh: -2.1; RAD52 inh: -4.3

What do the screens show for `Cc1ccc(C)c(NC(=O)C(OC(=O)c2ccc(CO)cc2)c2ccccc2)c1` (stereo not drawn)?
dFosB act-1: 34.9*; RAD54 branch: 3.9; DENV2 CPE rescue: -4.2; GSIS activator: 24.6; MLL AF4-AF9 inh: 0.9; RAD52 inh: -5.1; dFosB act-2: 2.9

How did O=C(Cn1c2ccc(F)cc2c2nc3n(c(=O)c21)CCS3)Nc1ccccc1C(F)(F)F do in these assays?
dFosB act-1: 50.3*; DENV2 CPE rescue: 2.7; GSIS activator: -8.5; MLL AF4-AF9 inh: -3.6; RAD52 inh: -6.0; dFosB act-2: -5.1

What do the screens show for `O=C(NCC[C@@H]1CC[C@@H](NC(=O)c2cnccn2)[C@H](CO)O1)c1ccc2c(c1)OCO2`?
RAD54 branch: 1.4; DENV2 CPE rescue: -6.7; GSIS activator: 6.3; MLL AF4-AF9 inh: 0.6; RAD52 inh: -2.0

What do the screens show for `CCCN1C[C@H](C)[C@H](OC)CN(C)C(=O)c2ccc(NC(=O)CC(F)(F)F)cc2OC[C@H]1C`?
DENV2 CPE rescue: 12.6; GSIS activator: 16.6; MLL AF4-AF9 inh: -2.7; RAD52 inh: -22.7

Results for CCCCn1c(N)c(N(CC(C)C)C(=O)c2cccc(S(=O)(=O)N3CCCCC3)c2)c(=O)[nH]c1=O ?
dFosB act-1: 6.3; RAD54 branch: -2.5; DENV2 CPE rescue: -8.0; GSIS activator: -15.7; MLL AF4-AF9 inh: -8.4; RAD52 inh: -17.3

Results for C/C=C/c1ccc([C@@H]2[C@@H](CO)N(C(C)=O)C23CN(C(=O)c2ccc(F)cc2)C3)cc1 ?
DENV2 CPE rescue: -14.3; GSIS activator: -2.8; MLL AF4-AF9 inh: 2.4; RAD52 inh: -9.0

What do the screens show for `Cc1ccc(CSc2nnc(NC(=O)Cn3cnc4ccccc4c3=O)s2)cc1`?
dFosB act-1: 31.0*; GSIS activator: 8.7; MLL AF4-AF9 inh: -1.1; RAD52 inh: -36.8; dFosB act-2: -3.8

What do the screens show for `O=C(Nc1ccc(Cl)cc1)c1cnc(-c2ccccc2)nc1-c1ccccc1`?
dFosB act-1: 21.5*; RAD54 branch: 4.0; dFosB act-2: 1.3

Results for COc1ccc(S(=O)(=O)N2CCC(C(=O)N[C@@H](C)C(=O)NC3CCCC3)CC2)cc1 ?
dFosB act-1: 20.2*; RAD54 branch: 5.2; DENV2 CPE rescue: 2.7; GSIS activator: -3.6; MLL AF4-AF9 inh: -1.2; RAD52 inh: -4.7; dFosB act-2: 4.6

How did O=S(=O)(c1ccc2c(c1)OCCO2)N1CCN(S(=O)(=O)c2c(F)cc(F)cc2F)CC1 do in these assays?
dFosB act-1: 1.6; RAD54 branch: -7.6; DENV2 CPE rescue: -14.2; GSIS activator: 10.6; MLL AF4-AF9 inh: -2.2; RAD52 inh: 2.5

What do the screens show for `O=C(NC1=NCCS1)c1cc(-c2cccc(Br)c2)nc2ccccc12`?
dFosB act-1: 31.0*; GSIS activator: -34.9; dFosB act-2: 1.0

Results for O=C(NN=Cc1c(O)ccc2ccccc12)c1ccncc1 ?
dFosB act-1: 8.1; DENV2 CPE rescue: -4.3; MLL AF4-AF9 inh: 5.9; RAD52 inh: -18.0

How did Cc1ccc(S(=O)(=O)N2CCCCC2)cc1NC(=O)c1c(-c2ccccc2)noc1C do in these assays?
dFosB act-1: 18.1*; RAD54 branch: -15.9; DENV2 CPE rescue: -4.5; GSIS activator: 12.0; MLL AF4-AF9 inh: 3.5; RAD52 inh: -1.8; dFosB act-2: 4.8

What do the screens show for `Cc1ccc(OCC(=O)NNC(=O)Nc2ccc(Cl)cc2)c(Br)c1`?
dFosB act-1: 23.0*; DENV2 CPE rescue: 6.9; GSIS activator: 5.1; MLL AF4-AF9 inh: 0.3; RAD52 inh: -28.5; dFosB act-2: 0.7

What do the screens show for `COc1ccc(-c2nc(C(N)=O)c3[nH]c(=O)n(-c4cccc(Cl)c4)c3n2)cc1OC`?
dFosB act-1: 28.7*; RAD54 branch: 8.4; dFosB act-2: -16.7

What do the screens show for `CNS(=O)(=O)c1ccc(NC(=O)c2cc(-c3ccncc3)nc3ccc(Cl)cc23)cc1`?
dFosB act-1: 68.6*; RAD54 branch: -1.9; DENV2 CPE rescue: 10.2; GSIS activator: 4.0; MLL AF4-AF9 inh: -2.9; RAD52 inh: -19.3; dFosB act-2: -1.1

How did O=C1[C@@H]2[C@H](C(=O)N1c1ccccc1)[C@@]13COC[C@H](c4ccccc4)N1C(=O)[C@]2(C(=O)NCc1ccccc1)O3 do in these assays?
DENV2 CPE rescue: 4.3; MLL AF4-AF9 inh: 1.1; RAD52 inh: 8.1

What do the screens show for `COC(=O)C[C@@H]1CC[C@H]2[C@@H](COc3ccc(NS(=O)(=O)c4ccccc4Cl)cc3C(=O)N2C)O1`?
RAD54 branch: -3.9; DENV2 CPE rescue: -2.2; GSIS activator: 0.0; MLL AF4-AF9 inh: -0.3; RAD52 inh: 8.0

Results for CO[C@@H]1CN(C)C(=O)c2cc(NC(=O)Nc3cccc(F)c3)ccc2OC[C@H](C)N(C(=O)Nc2c(C)noc2C)C[C@@H]1C ?
RAD54 branch: 8.0; DENV2 CPE rescue: -7.1; GSIS activator: 8.7; MLL AF4-AF9 inh: 2.2; RAD52 inh: -9.9

What do the screens show for `COc1cc2c(cc1OCc1ccccc1)/C(=C/C(=O)OCc1ccccc1)OC2`?
DENV2 CPE rescue: 10.4; MLL AF4-AF9 inh: -4.2; RAD52 inh: -8.4

How did COc1ccc(-n2nc(C(=O)Nc3ccc(OC)c(OC)c3)c3c4ccccc4n(C)c3c2=O)cc1 do in these assays?
dFosB act-1: 27.4*; RAD54 branch: 13.6; dFosB act-2: 1.5

High-throughput results (PubChem BioAssay)
